# The list is not random: actives were taken first. Their share in the collection is about 3.7%.
# BoNT F protease: inhibitors of Botulinum neurotoxin F light chain protease; Multiplex microsphere protease cleavage assay, flow cytometry; inhibition, % at 10 µM; AID 588497; 360,000 tested, 0.22% active; in the data active = inhibition above about 35%, passing the limit was not always enough; inconclusive = no clear call, values can overlap the other calls; note: plate controls were buffer without enzyme for full effect and enzyme alone for no effect
# Bead autofluor: compound fluorescence in toxin protease inhibitor counterscreen. compound autofluorescence counterscreen, microsphere flow cytometry; active compounds read high. fluorescence intensity (test concentration not listed). 360,000 tested, 3.1% active; in the data active = fluorescence intensity above about 16000; inconclusive = no clear call, values can overlap the other calls
# BoNT A protease: blocks Botulinum neurotoxin A light chain protease; 360,000 tested, 0.17% active; multiplex microsphere protease substrate cleavage, flow cytometry; inhibition, % at 10 µM; AID 588499; note: plate controls were buffer without enzyme for full effect and enzyme alone for no effect
# Anthrax LF inh2: blocks Bacillus anthracis lethal factor protease. P15917. multiplex microsphere protease cleavage assay, LF. inhibition, % at 10 µM. 360,000 tested, 0.12% active. AID 588501; note: plate controls were buffer without enzyme for full effect and enzyme alone for no effect
# MazEF act: increases E. coli MazEF RNase cleavage of RNA | FAM/BHQ RNA-DNA oligo cleavage fluorescence, 5 h | activation, % at 20 µM | 350,000 tested, 0.32% active | AID 504720; in the data active = activation above about 50%
# Target sequence (P0AE70 whole entry, looked up): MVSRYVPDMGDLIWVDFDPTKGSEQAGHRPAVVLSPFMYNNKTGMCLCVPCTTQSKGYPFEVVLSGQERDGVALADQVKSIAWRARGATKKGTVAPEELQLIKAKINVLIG
# * hit, by the source's call; ? = inconclusive; · = not tested or not shown; ! = not confirmed by another sample. Cut-off read from the data, not from the text of the source, unless noted: active = inhibition above about 30%; inconclusive = no clear call, values can overlap the other calls; inactive = below that.
SMILES,BoNT F protease,Bead autofluor,BoNT A protease,Anthrax LF inh2,MazEF act
Cc1ccc(-c2nnn(CC(=O)N(CC3CCCO3)C(C(=O)NC(C)(C)C)c3ccc(F)cc3)n2)o1 (centres undefined),-2,22682*,?,-2,-15
C=C(C)C1CC=C(C)/C(=N/NC(=O)COc2ccc(C)cc2)C1 (centres undefined),2,21182*,2,0,6
CC(C)C(CCNC(=O)CC(Cc1ccccc1)c1ccco1)c1ccco1 (centres undefined),-3,17138*,-1,-2,-2
Cc1nn(CC(=O)N2CCc3ccccc32)c(C)c1S(=O)(=O)NC(C)(C)C,0,3861,1,6,-6
CC(C)(Oc1ccc(Cl)cc1)C(=O)NC1CC1,19,4904,-2,6,0
O=C(O)C1C2C=CC(O2)C1C(=O)Nc1ccc(S(=O)(=O)N2CCc3ccccc32)cc1 (centres undefined),-4,10413,0,0,-1
CNC(=O)COc1coc(CN2CCN(Cc3ccccc3)CC2)cc1=O,2,5790,1,2,5
CC1=CC(c2ccc(Cl)cc2)n2nc(NS(=O)(=O)c3ccc(C)cc3)nc2N1 (centres undefined),-2,23033*,1,-2,2
CSc1nncc(=O)[nH]1,-4,21213*,-2,2,-8
COc1ccc2c(C)c(C(=O)N3CC[C@@H](N4CCC(O)CC4)[C@H](O)C3)oc2c1,-1,8217,-2,0,-2
C/C(Cl)=C/CSc1nnc2n(N)c(=O)c3ccccc3n12,-2,23180*,0,-3,-5
COc1ccc(C2(c3ccc(OC)cc3)NC(=O)N(CC(=O)N3CCOCC3)C2=O)cc1,2,3483,0,9,3
COC(=O)[C@]12CCCCC=C1N(Cc1ccco1)C(=O)[C@H](CC(=O)NCCCN1CCCC1=O)C2,-11,5767,0,-5,·
O=C1C=CC(=O)N1CCCCCCCCCCN1C(=O)C=CC1=O,1,3370,1,3,-1
CC(=O)Nc1ccc(NC(=O)c2c(C)noc2C)cc1,-4,6213,-3,-1,3
Cc1cccc(C)c1NC(=O)C(C)NCc1cccs1 (centres undefined),6,3784,0,0,-1
C=CCn1c(SCC(=O)Nc2ccc3c(c2)OCCO3)nnc1-c1ccco1,1,16334*,-1,-3,6
Cc1ccc(CSc2nnc(CC(=O)Nc3ccc(C)cc3)n2C)cc1,3,19547*,2,-1,-3
O=C(NCc1ccccc1)C(c1cccs1)N(C(=O)c1csnn1)C1CC1 (centres undefined),-1,21285*,-1,2,3
COC(=O)Cc1c(C)nc2nc(-c3ccc(OC)cc3)[nH]n2c1=O,4,22942*,0,0,0
CC(=O)Nc1cccc(-c2ccnc3c2CC(C(=O)Nc2cccc(OC(F)(F)F)c2)O3)c1 (centres undefined),5,3606,0,4,·
Cc1nnc(SCCOC(N)=O)n1C,8,20927*,9,1,3
O=C1N=c2ccccc2=C1c1sc(=S)n(NC(=O)c2cccc(O)c2)c1O,1,4228,2,-3,-8
CCOC(=O)c1c(C)c(C(=O)NCc2ccc3c(c2)OCO3)c(C)n1C,-8,16759*,-2,-2,1
CCOc1ccccc1NC(=O)CSc1nnc(CNC(=O)c2cccs2)o1,-2,4565,-1,-2,-1
SMILES,BoNT F protease,Bead autofluor,BoNT A protease,Anthrax LF inh2,MazEF act
O=C(CSc1nc2ccccc2c(=O)n1-c1ccccc1)c1c[nH]c2ccccc12,1,2530,0,-1,-33
CCn1c(=O)c2c(O)cc(=O)oc2c2ccccc21,-2,22829*,?,3,-4
Cc1cc(C(=O)CSc2nnc(-c3ccc(Cl)cc3)n2C)c(C)n1CC1CCCO1 (centres undefined),-6,22941*,-1,0,1
CC(=O)Nc1ccc(S(=O)(=O)N(c2cccnc2)S(=O)(=O)c2ccc(NC(C)=O)cc2)cc1,-6,23675*,-2,-1,2
CCN(CC)C(=O)CSc1nc2c(sc(=S)n2CC)c(=O)n1-c1ccccc1,-4,22153*,?,-7,-2
CC(=O)NC(C)C12CC3CC(CC(CC(=O)O)(C3)C1)C2 (centres undefined),8,10629,0,1,-2
Cc1noc(C)c1CSCC(=O)Nc1nc2c(F)cc(F)cc2s1,-8,6226,2,-4,-6
O=C1CC(C(=O)N(c2ccc(F)cc2)C(C(=O)NC2CCCC2)c2ccccn2)CS1 (centres undefined),0,22756*,1,-1,0
CC1CCCN(S(=O)(=O)c2ccc(NC(=O)c3cccc(-n4cnnn4)c3)cc2)C1 (centres undefined),0,20061*,1,-2,-4
CN(CC(=O)NCc1ccccn1)S(=O)(=O)c1cc(Cl)ccc1Cl,3,5724,2,4,-10
COc1ccc(C(CNC(=O)c2cc(S(=O)(=O)NCc3ccco3)ccc2C)N(C)C)cc1 (centres undefined),-1,8446,4,-6,3
O=C1/C(=C/c2cccc([N+](=O)[O-])c2)N2CCC1CC2,3,2260,1,1,-14
O=C(NCCCN1CCCC1=O)c1cccc(NS(=O)(=O)c2ccccc2)c1,-6,5816,-2,-5,0
O=C(CN1C(=O)c2ccccc2C1=O)Nc1sc2c(c1C(=O)NCc1ccco1)CCCC2,-8,4418,-2,-1,6
CC(OC(=O)CNC(=O)C12CC3CC(CC(C3)C1)C2)C(=O)Nc1ncc(Cl)cc1Cl (centres undefined),4,18610*,3,0,-5
Cc1ccc(C(=O)Nc2ccc(CC(=O)O)cc2)o1,7,18362*,4,-12,2
CCCCN(C(=O)CCC(=O)Nc1cc(C)on1)C(C(=O)NC1CCCC1)c1ccccc1OCC (centres undefined),3,5460,2,0,8
CCOC(=O)C1=CN(Cc2ccco2)S(=O)(=O)NC1c1ccc(Br)cc1F (centres undefined),-10,2894,0,4,8
O=C(CCCCCN1C(=O)c2ccccc2C1=O)Nc1ccccc1,8,9863,1,-2,5
CC1=C(C(=O)Nc2ccccc2)C(c2ccco2)NC(=S)N1 (centres undefined),-7,24277*,-2,-1,7
COc1ncnc2c1ncn2CCCNCC(C)c1ccccc1 (centres undefined),-7,3948,-1,0,0
CCOC(=O)c1ccc2c(c1)N(Cc1ccccc1C)C(=O)c1ccccc1S2=O (centres undefined),-8,22107*,-6,-2,-3
O=C1NC[C@@H](CCCCN2CCN(CCc3ccc(O)cc3)C(=O)C2=O)N(CCc2ccc(O)cc2)C1=O,-5,5910,0,-4,·
CC(OC(=O)CNC(=O)C12CC3CC(CC(C3)C1)C2)C(=O)Nc1ccc(S(N)(=O)=O)cc1 (centres undefined),-2,4411,0,3,1
CCc1nc(NCc2cccnc2)c2oc3ccccc3c2n1,0,16165*,2,-1,1
CCOc1ccc(NC(=O)COC(=O)Cn2cnnn2)cc1OCC,-3,23264*,0,-1,-14
CCOC(=O)CCCCC(=O)c1[nH]c(=O)[nH]c1CSc1nc(-c2ccccc2)c(C#N)c(=O)[nH]1,15,5259,4,-6,-4

# High-throughput results from PubChem.
